Measurements as given in PubChem BioAssay AID1159580 (chemical genetic matrix, 2015).
In all, about 5,500 compounds went through this assay and about 2,000 (36%) were called active. Roughly 18% stayed inconclusive and do not appear here. Rule as the data show it: active = normalized growth mostly below about 0.91 (no sharp cut-off); inconclusive = no clear call, values can overlap the other calls; inactive = mostly above about 0.92. This is one part of the list.

Assay: chemical genetic growth profiling, strain panel (AID 1159580);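 also: tested at 20 µM; growth read once vehicle control cultures reached saturation at 30 °C; 1 = growth at the plate median or of vehicle wells; lower values mean less growth of the strain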
Conditions: growth OD

Measured: normalized growth

O=c1cc[nH]c(=S)[nH]1
inactive: S. cerevisiae deletion strains, locus YJR075W, strain HOC1, hits give low values 1.03 | S. cerevisiae deletion strains, locus YKL009W, strain mrt4, hits give low values 1.04 | S. cerevisiae deletion strains, locus YKL068W, hits give low values 1 | S. cerevisiae deletion strains, locus YKL085W, strain MDH1 (second series), hits give low values 1.01 | S. cerevisiae deletion strains, locus YKL085W, strain MDH1, hits give low values 1.01 | S. cerevisiae deletion strains, locus YKL160W, strain elf1, hits give low values 1.06 | S. cerevisiae deletion strains, locus YKL190W, strain CNB1, hits give low values 1.02 | S. cerevisiae deletion strains, locus YKR001C, strain vps1, hits give low values 1.05 | S. cerevisiae deletion strains, locus YKR026C, strain gcn3, hits give low values 1.01 | S. cerevisiae deletion strains, locus YKR091W, strain srl3, hits give low values 1 | S. cerevisiae deletion strains, locus YLL001W, strain dnm1, hits give low values 1.04 | S. cerevisiae deletion strains, locus YLL026W, hits give low values 0.999 | S. cerevisiae deletion strains, locus YLL041C, strain sdh2, hits give low values 1.01 | S. cerevisiae deletion strains, locus YLR027C, strain aat2, hits give low values 1.02 | S. cerevisiae deletion strains, locus YLR039C, strain RIC1, hits give low values 1.09 | S. cerevisiae deletion strains, locus YLR058C, strain SHM2, hits give low values 1.02 | S. cerevisiae deletion strains, locus YLR102C, strain apc9, hits give low values 0.992 | S. cerevisiae deletion strains, locus YLR113W, strain HOG1, hits give low values 1.01 | S. cerevisiae deletion strains, locus YLR221C, strain rsa3, hits give low values 1.01 | S. cerevisiae deletion strains, locus YLR258W, strain gsy2, hits give low values 0.989 | S. cerevisiae deletion strains, locus YLR262C, strain YPT6 (second series), hits give low values 1.03 | S. cerevisiae deletion strains, locus YLR262C, strain YPT6, hits give low values 1.08 | S. cerevisiae deletion strains, locus YLR268W, strain sec22, hits give low values 1.05 | S. cerevisiae deletion strains, locus YLR320W, strain mms22, hits give low values 1.06 | S. cerevisiae deletion strains, locus YLR330W, strain CHS5, hits give low values 1.03 | S. cerevisiae deletion strains, locus YLR342W, strain FKS1 (second series), hits give low values 1 | S. cerevisiae deletion strains, locus YLR342W, strain FKS1, hits give low values 1.01 | S. cerevisiae deletion strains, locus YLR357W, strain rsc2, hits give low values 1.04 | S. cerevisiae deletion strains, locus YLR370C, strain arc18, hits give low values 0.997 | S. cerevisiae deletion strains, locus YLR371W, strain rom2, hits give low values 0.996 | S. cerevisiae deletion strains, locus YLR384C, strain iki3, hits give low values 1.01 | S. cerevisiae deletion strains, locus YLR418C, strain cdc73, hits give low values 1.03 | S. cerevisiae deletion strains, locus YML016C, strain PPZ1, hits give low values 1.02 | S. cerevisiae deletion strains, locus YML032C, strain rad52, hits give low values 1.05 | S. cerevisiae deletion strains, locus YML120C, strain ndi1, hits give low values 1.01 | S. cerevisiae deletion strains, locus YML124C, strain tub3, hits give low values 1.01 | S. cerevisiae deletion strains, locus YMR058W, strain fet3, hits give low values 1.01 | S. cerevisiae deletion strains, locus YMR078C, strain ctf18, hits give low values 1.02 | S. cerevisiae deletion strains, locus YMR125W, strain sto1, hits give low values 1.05 | S. cerevisiae deletion strains, locus YMR129W, hits give low values 0.999 | S. cerevisiae deletion strains, locus YMR205C, strain PFK2, hits give low values 1.05 | S. cerevisiae deletion strains, locus YMR223W, strain ubp8, hits give low values 0.992 | S. cerevisiae deletion strains, locus YMR231W, strain pep5, hits give low values 1.01 | S. cerevisiae deletion strains, locus YMR263W, strain SAP30, hits give low values 1.03 | S. cerevisiae deletion strains, locus YMR307W, strain GAS1, hits give low values 1.01 | S. cerevisiae deletion strains, locus YNL067W, strain RPL9B, hits give low values 1.03 | S. cerevisiae deletion strains, locus YNL071W, strain lat1, hits give low values 1.02 | S. cerevisiae deletion strains, locus YNL128W, strain TEP1, hits give low values 1.03 | S. cerevisiae deletion strains, locus YNL153C, strain GIM3, hits give low values 1.03 | S. cerevisiae deletion strains, locus YNL183C, strain NPR1, hits give low values 0.921 | S. cerevisiae deletion strains, locus YNL209W, strain ssb2, hits give low values 1 | S. cerevisiae deletion strains, locus YNL233W, strain BNI4, hits give low values 1.01 | S. cerevisiae deletion strains, locus YNL248C, strain rpa49, hits give low values 1.09 | S. cerevisiae deletion strains, locus YNL250W, strain rad50, hits give low values 1.01 | S. cerevisiae deletion strains, locus YNL271C, strain bni1, hits give low values 1.01 | S. cerevisiae deletion strains, locus YNL298W, strain CLA4, hits give low values 1.02 | S. cerevisiae deletion strains, locus YNL307C, strain MCK1, hits give low values 1.01 | S. cerevisiae deletion strains, locus YNL322C, strain KRE1 (second series), hits give low values 1.02 | S. cerevisiae deletion strains, locus YNL322C, strain KRE1, hits give low values 1.02 | S. cerevisiae deletion strains, locus YNR049C, strain mso1, hits give low values 1 | S. cerevisiae deletion strains, locus YNR052C, strain pop2, hits give low values 1 | S. cerevisiae deletion strains, locus YOL006C, strain TOP1, hits give low values 1.1 | S. cerevisiae deletion strains, locus YOL012C, strain htz1 1.32 | S. cerevisiae deletion strains, locus YOL147C, strain pex11, hits give low values 1.01 | S. cerevisiae deletion strains, locus YOR001W, strain rrp6, hits give low values 0.972 | S. cerevisiae deletion strains, locus YOR061W, strain CKA2, hits give low values 1.02 | S. cerevisiae deletion strains, locus YOR069W, strain VPS5, hits give low values 1.01 | S. cerevisiae deletion strains, locus YOR070C, strain gyp1, hits give low values 0.997 | S. cerevisiae deletion strains, locus YOR080W, strain dia2, hits give low values 1 | S. cerevisiae deletion strains, locus YOR083W, strain WHI5, hits give low values 1.06 | S. cerevisiae deletion strains, locus YOR106W, strain vam3, hits give low values 1.05 | S. cerevisiae deletion strains, locus YOR136W, strain idh2, hits give low values 1.01 | S. cerevisiae deletion strains, locus YOR144C, strain elg1, hits give low values 1.02 | S. cerevisiae deletion strains, locus YOR184W, strain ser1, hits give low values 1.03 | S. cerevisiae deletion strains, locus YOR231W, strain MKK1, hits give low values 1.01 | S. cerevisiae deletion strains, locus YOR265W, strain rbl2, hits give low values 1.02 | S. cerevisiae deletion strains, locus YOR270C, strain vph1, hits give low values 1.04 | S. cerevisiae deletion strains, locus YOR290C, strain snf2, hits give low values 1.04 | S. cerevisiae deletion strains, locus YOR316C, strain cot1, hits give low values 0.998 | S. cerevisiae deletion strains, locus YPL051W, strain arl3, hits give low values 1.05 | S. cerevisiae deletion strains, locus YPL055C, strain LGE1, hits give low values 1.06 | S. cerevisiae deletion strains, locus YPL078C, strain atp4, hits give low values 1.06 | S. cerevisiae deletion strains, locus YPL106C, strain sse1, hits give low values 1 | S. cerevisiae deletion strains, locus YPL240C, strain hsp82, hits give low values 1.01 | S. cerevisiae deletion strains, locus YPL241C, strain CIN2, hits give low values 1.01 | S. cerevisiae deletion strains, locus YPL256C, strain CLN2, hits give low values 1 | S. cerevisiae deletion strains, locus YPR119W, strain clb2, hits give low values 1 | S. cerevisiae deletion strains, locus YPR141C, strain kar3, hits give low values 1.01 | S. cerevisiae deletion strains, locus YPR163C, strain tif3, hits give low values 1.02 | S. cerevisiae deletion strains, locus YPR167C, strain met16, hits give low values 1.02 | S. cerevisiae deletion strains, strain wtn01, hits give low values 1.04 | S. cerevisiae strains, strain wild type, hits give low values 1.03
